In PubChem BioAssay AID1159580 (chemical genetic matrix, 2015):
Out of some 5,500 compounds screened, about 2,000 (36%) were called active. Another 18% or so got no clear call; they are omitted. Rule as the data show it: active = normalized growth mostly below about 0.91 (no sharp cut-off); inconclusive = no clear call, values can overlap the other calls; inactive = mostly above about 0.92. This is one part of the list.

Assay: chemical genetic growth profiling, strain panel (AID 1159580);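 also: tested at 20 µM; growth read once vehicle control cultures reached saturation at 30 °C; 1 = growth at the plate median or of vehicle wells; lower values mean less growth of the strain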
Settings: S. cerevisiae deletion strains, growth OD
[1] = locus YHR030C, strain SLT2, hits give low values
[2] = locus YHR079C, strain IRE1, hits give low values
[3] = locus YJL095W, strain BCK1, hits give low values
[4] = locus YJR066W, strain TOR1, hits give low values
[5] = locus YLR113W, strain HOG1, hits give low values
[6] = locus YNL183C, strain NPR1, hits give low values
[7] = locus YOR231W, strain MKK1, hits give low values
[8] = locus YPL256C, strain CLN2, hits give low values

Measured: normalized growth

O=C1NCCN=C(c2ccccc2)c2ccccc21
inactive: locus YAL013W, strain DEP1, hits give low values 0.999 | locus YBR229C, strain ROT2, hits give low values 1 | locus YCL061C, strain MRC1, hits give low values 0.99 | locus YDL101C, strain DUN1, hits give low values 0.984 | locus YDL134C, strain PPH21, hits give low values 1.01 | locus YDR150W, strain NUM1, hits give low values 0.911 | locus YEL061C, strain CIN8, hits give low values 0.995 | locus YGR078C, strain PAC10, hits give low values 0.99 | [1] 1.03 | locus YHR087W, strain rtc3, hits give low values 0.999 | locus YJL187C, strain SWE1, hits give low values 0.997 | locus YJR043C, strain POL32, hits give low values 0.995 | locus YJR075W, strain HOC1, hits give low values 1.01 | locus YLR039C, strain RIC1, hits give low values 0.985 | locus YLR058C, strain SHM2 (second series), hits give low values 0.998 | locus YLR085C, strain ARP6, hits give low values 1.01 | locus YLR262C, strain YPT6, hits give low values 0.968 | locus YML094W, strain GIM5, hits give low values 0.98 | locus YMR219W, strain ESC1, hits give low values 0.999 | locus YMR263W, strain SAP30, hits give low values 0.973 | locus YMR307W, strain GAS1, hits give low values 0.994 | locus YNL153C, strain GIM3, hits give low values 0.99 | locus YNL298W, strain CLA4 (second series), hits give low values 1.01 | locus YNL322C, strain KRE1, hits give low values 0.994 | locus YNR030W, strain Alg12, hits give low values 1 | locus YOL006C, strain TOP1, hits give low values 1 | locus YPL055C, strain LGE1, hits give low values 0.956 | locus YPL241C, strain CIN2, hits give low values 0.976 | locus YPR135W, strain CTF4, hits give low values 1.01

CC(=O)c1ccc[nH]1
inactive: locus YAL021C, strain ccr4, hits give low values 1.01 | locus YAL026C, strain drs2, hits give low values 1 | locus YAL030W, strain snc1, hits give low values 0.997 | locus YBL061C, strain skt5, hits give low values 0.996 | locus YBR009C, strain hhf1, hits give low values 1.02 | locus YBR023C, strain chs3, hits give low values 0.998 | locus YBR171W, strain sec66, hits give low values 1.01 | locus YBR231C, strain swc5, hits give low values 1 | locus YBR279W, strain paf1, hits give low values 1.01 | locus YCL011C, strain gbp2, hits give low values 1 | locus YCL016C, strain dcc1, hits give low values 0.997 | locus YCL069W, strain vba3, hits give low values 1 | locus YCR088W, strain abp1, hits give low values 1.01 | locus YDL005C, strain med2, hits give low values 0.99 | locus YDL040C, strain nat1, hits give low values 0.998 | locus YDR001C, strain nth1, hits give low values 1 | locus YDR069C, strain doa4, hits give low values 1.01 | locus YDR137W, strain rgp1, hits give low values 0.98 | locus YDR159W, strain sac3, hits give low values 0.975 | locus YDR195W, strain ref2 0.979 | locus YDR297W, strain sur2, hits give low values 1.01 | locus YDR334W, strain swr1, hits give low values 0.995 | locus YDR335W, strain msn5, hits give low values 0.993 | locus YDR392W, strain spt3, hits give low values 1.01 | locus YEL003W, strain gim4, hits give low values 0.998 | locus YEL037C, strain rad23, hits give low values 1 | locus YEL061C, strain CIN8 (second series), hits give low values 1.01 | locus YER015W, strain faa2, hits give low values 1 | locus YER016W, strain bim1, hits give low values 0.995 | locus YER111C, strain swi4, hits give low values 0.994 | locus YER155C, strain BEM2 (second series), hits give low values 0.994 | locus YFR010W, strain ubp6, hits give low values 1 | locus YGL167C, strain pmr1, hits give low values 0.988 | locus YGL173C, strain kem1, hits give low values 0.998 | locus YGL227W, strain vid30, hits give low values 0.996 | locus YGL240W, strain doc1, hits give low values 1 | locus YGL253W, strain hxk2, hits give low values 1 | locus YHR013C, strain ard1, hits give low values 1.01 | locus YHR027C, strain rpn1, hits give low values 0.991 | [1] 1 | [2] 0.992 | locus YHR142W, strain chs7, hits give low values 1 | locus YJL092W, strain hpr5, hits give low values 0.992 | locus YJL095W, strain BCK1 (second series), hits give low values 0.988 | [3] 0.988 | locus YJL115W, strain asf1, hits give low values 0.993 | locus YJL129C, strain trk1, hits give low values 0.988 | locus YJL154C, strain vps35, hits give low values 0.996 | locus YJL164C, strain tpk1, hits give low values 1.01 | locus YJL166W, strain qcr8, hits give low values 1.01 | [4] 0.942 | locus YKL160W, strain elf1, hits give low values 1 | locus YKR026C, strain gcn3, hits give low values 0.998 | locus YKR091W, strain srl3, hits give low values 0.999 | locus YLL001W, strain dnm1, hits give low values 1.01 | locus YLL026W, hits give low values 1 | locus YLL041C, strain sdh2, hits give low values 1 | locus YLR027C, strain aat2, hits give low values 1 | [5] 1 | locus YLR221C, strain rsa3, hits give low values 1.01 | locus YLR258W, strain gsy2, hits give low values 1.01 | locus YLR262C, strain YPT6 (second series), hits give low values 1.03 | locus YLR320W, strain mms22, hits give low values 1 | locus YLR342W, strain FKS1, hits give low values 0.999 | locus YLR357W, strain rsc2, hits give low values 0.971 | locus YLR370C, strain arc18, hits give low values 0.994 | locus YLR384C, strain iki3, hits give low values 0.997 | locus YML120C, strain ndi1, hits give low values 1.01 | locus YMR058W, strain fet3, hits give low values 0.997 | locus YMR125W, strain sto1, hits give low values 0.997 | locus YMR129W, hits give low values 0.996 | locus YMR205C, strain PFK2, hits give low values 1.01 | locus YMR231W, strain pep5, hits give low values 1 | locus YNL071W, strain lat1, hits give low values 1 | [6] 0.902 | locus YNL209W, strain ssb2, hits give low values 1.01 | locus YNL248C, strain rpa49, hits give low values 0.98 | locus YNL322C, strain KRE1 (second series), hits give low values 0.986 | locus YNR049C, strain mso1, hits give low values 1.01 | locus YOR001W, strain rrp6, hits give low values 1 | locus YOR070C, strain gyp1, hits give low values 1.01 | locus YOR080W, strain dia2, hits give low values 1 | locus YOR083W, strain WHI5, hits give low values 1 | locus YOR106W, strain vam3, hits give low values 0.985 | [7] 1.02 | locus YOR265W, strain rbl2, hits give low values 1.02 | locus YOR270C, strain vph1, hits give low values 1.01 | locus YOR290C, strain snf2, hits give low values 0.992 | locus YPL051W, strain arl3, hits give low values 1.02 | locus YPL078C, strain atp4, hits give low values 1.01 | locus YPL106C, strain sse1, hits give low values 0.978 | locus YPL240C, strain hsp82, hits give low values 0.994 | [8] 0.99

C[C@]12CCc3occc3C1CC[C@@]13C[C@@H](CCC12)[C@@](O)(CO)C3 (stereo not given in full)
inactive: [1] 0.934 | [2] 0.961 | [3] 0.948 | [4] 0.909 | [5] 0.873 | [6] 0.91 | [7] 0.911 | [8] 0.924
